Assay outcomes from PubChem BioAssay.
A selection: hits, their analogues and other compounds. The true share with any hit is near 6.9%.
Vif-APOBEC3G blk: blocks the Vif interaction with human APOBEC3G. HeLa A3G-eYFP + Vif (tagged APOBEC3G with the HIV-1 protein that degrades it), YFP fluorescence, overnight. Potency, µM (doses to about 46.1 µM), without a hit: at the highest dose activity, negative = active, hits mostly inhibitors. Q9HC16. 410,000 compounds, 0.076% hits; also: potency is read from the fitted curve at half-maximal effect; % is scaled to controls: 0 for no effect and ±100 for the full control effect; nearly all actives have a fitted effect of over 60% in size
Target sequence (Q9HC16 whole entry, looked up): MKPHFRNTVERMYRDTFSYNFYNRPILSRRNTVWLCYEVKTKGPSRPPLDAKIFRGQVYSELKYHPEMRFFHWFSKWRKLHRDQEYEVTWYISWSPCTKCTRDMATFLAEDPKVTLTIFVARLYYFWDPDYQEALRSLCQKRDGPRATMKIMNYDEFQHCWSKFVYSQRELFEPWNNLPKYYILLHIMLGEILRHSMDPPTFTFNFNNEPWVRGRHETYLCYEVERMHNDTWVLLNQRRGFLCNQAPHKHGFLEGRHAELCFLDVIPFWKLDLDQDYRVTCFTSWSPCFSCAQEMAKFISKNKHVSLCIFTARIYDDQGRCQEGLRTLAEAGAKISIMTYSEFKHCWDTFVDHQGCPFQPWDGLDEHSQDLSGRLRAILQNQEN
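Read-out is eYFP fluorescence (Ex 488/Em 500-530) from Vif-expressing HeLa A3G-eYFP cells; more signal means A3G escaped Vif-mediated degradation. Cells plated overnight, compound pinned in, incubated overnight at 37 deg C.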
MCF10A rereplic: inducers of DNA re-replication in MCF 10A breast cells. 350,000 compounds, 2.9% hits. Potency, µM (top dose mostly 46.1 µM), for inactives: top-dose activity, positive = re-replication, hits mostly activators. AID 624296. MCF 10A DNA re-replication, Hoechst nuclear intensity, 48 h; also: potency is read from the fitted curve at half-maximal effect; % of control where 0% means no effect; nearly all actives have a fitted effect of over 50% in size
Vif-APOBEC3F blk: blocks the Vif interaction with APOBEC3F | 390,000 compounds, 0.2% hits | Potency, µM (titrated, usually from 46.1 µM), for the others: at the highest dose activity, negative = active | HeLa A3F-eYFP + Vif (tagged APOBEC3F with the HIV-1 protein that degrades it), YFP fluorescence increase; also: potency is read from the fitted curve at half-maximal effect; % of control where 0% means no effect; nearly all actives have a fitted effect of over 65% in size
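HeLa cells stably expressing Vif plus C-terminally eYFP-tagged A3F were seeded, incubated overnight at 37 deg C, dosed with compound, incubated overnight again at 37 deg C. Yellow fluorescence (Ex 488/Em 500-530) reported blocked Vif-mediated A3F-eYFP degradation.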
SW480 rereplic: inducers of DNA re-replication in SW480 colon cancer cells. SW480 DNA re-replication, Hoechst DNA content imaging, 48 h. Potency, µM (doses to about 46.1 µM), for inactives: at the top dose re-replication activation, most hits filed as activators. 340,000 compounds, 1.8% hits. AID 624297; also: potency is read from the fitted curve at half-maximal effect; % of control where 0% means no effect; nearly all actives have a fitted effect of over 55% in size
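Cells (250 per well) received 23 nL compound or DMSO by pin tool and were kept 48 hr at 37 C, 5% CO2. Nuclei were then stained with Hoechst for 40 min and scanned for DNA content.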
IL1B secr inh: inflammasome signaling inhibition, IL-1 beta readout; THP-1 LPS/ATP IL-1B secretion, AlphaLISA, 16 h; hits give low values; activity change, % at 57.5 µM; 360,000 compounds, 4.7% hits; in the data active = activity change below about -50%; inconclusive = mostly about -30% to -49%; also: % is scaled to controls: 0 for no effect and ±100 for the full control effect
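THP-1 cells pretreated 1 hr with compounds (up to 57.5 uM final), then stimulated with LPS (250 ng/mL final) plus ATP (1.25 mM final); secreted IL-1B measured by AlphaLISA after 16 hr, decreased signal indicating inhibition.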
Giardia killer: Giardia lamblia killing; Giardia lamblia trophozoite viability; activity change, % at 7.66 µM, hits read low; 340,000 compounds, 0.15% hits; in the data active = activity change below about -80%; inconclusive = between about -30% and that limit;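 also: parasites exposed to compound for two days anaerobically before the ATP read; % is scaled to controls: 0 for no effect and ±100 for the full control effect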
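Luminescence from cellular ATP indicates surviving trophozoites (100 cells/well) following 48 hrs anaerobic compound treatment at 37 deg C; signal develops 15-30 min at room temperature.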
Numbers without * were called inactive; ? = inconclusive; . = no result shown; [ ] = dose if it differs, or a comment. Unless noted, calls follow the shape of the dose curve; as a rule, active = well fitted curve in the direction sought with a large enough effect; inconclusive = small, poorly fitted or top-dose-only effect, or another doubt; inactive = no such curve, though single readings can be large; an effect the other way counts as inactive or inconclusive.

SMILES | Vif-APOBEC3G blk | MCF10A rereplic | Vif-APOBEC3F blk | SW480 rereplic | IL1B secr inh | Giardia killer
COc1cc(NC(=O)c2ccccc2)c(OC)cc1NC(=O)Cc1ccc(Br)cc1 | 3% | 12µM* | 10% | ? | -17 | 15
CS(=O)(=O)c1ccc(C(=O)OCC(=O)NC(=O)C2COc3ccccc3O2)cc1[N+](=O)[O-] (configuration not stated) | -13% | ? | 4% | ? | -59* | 6
O=C1Oc2ccccc2C(=O)C1C(CC(O)c1ccc(-c2ccc(Br)cc2)cc1)c1ccccc1 (configuration not stated) | . | 30µM* | . | -3% | . | .
COc1ccc(N2CCN(CCCNC(=O)C3CCC(CNc4nc(=S)[nH]c5ccccc45)CC3)CC2)cc1 (configuration not stated) | 1% | ? | -4% | 9% | -7 | -17
O=C(N/N=C/c1sc(N2CCOCC2)nc1-c1ccccc1)c1ccc(O)cc1 | 5% | ? | 1% | 1% | -20 | 3
CCCCN(C)CCN1C(=O)C2C(C(=O)Nc3ccc(C)cc3)C3C=CC2(O3)C1C(=O)NC1CCCCC1 (configuration not stated) | 1% | 7% | -4% | 6% | -54* | 1
COC(=O)N1C(=O)[C@@](c2ccccc2)(C2CCCC2)N1C(=O)OC | ? | ? | 2% | ? | -106* | -1
Cc1nc2c(c(=O)n1CCC1=CCCCC1)c1nc3ccccc3nc1n2/N=C/c1ccccc1 | 0% | 23µM* | -21% | 0% | -21 | 12
CCOC(=O)CC(NC(=O)c1cc2c(=O)n3cccc(C)c3nc2s1)c1ccc(OCC)c(OC)c1 (configuration not stated) | 4% | . | -6% | . | . | .
N/C(Cc1ccc(Cl)cc1)=N\OC(=O)Cc1ccc([N+](=O)[O-])cc1 | 0% | ? | 7% | 7% | -103* | 61
CCN(CC)c1cc(C)c2cc(NC(=O)c3ccc(Br)o3)ccc2n1 | 3% | 9.2µM* | -2% | ? | -66* | -10
NS(=O)(=O)c1ccc(N/N=C/c2ccccc2C(=O)O)c([N+](=O)[O-])c1 | -1% | 2% | -21% | 0% | -2 | 3
Cc1c(C(=O)OCCOc2ccccc2)[nH]c2c1C(=O)CC(c1ccccc1)C2 (configuration not stated) | -30% | . | -15% | . | . | .
CC(C)c1ccc(NC(=O)C2CCN(C(=O)[C@@H]3Cc4ccccc4CN3)CC2)cc1 | 1% | ? | -17% | 18µM* | -2 | ?
CCOC(=O)c1c(NC(=O)CSc2nncs2)sc(C)c1-c1ccccc1 | -9% | 7.3µM* | -20% | 8% | -15 | -15
CCN(Cc1ccc(OC)c(F)c1)C(=O)CCl | 1% | ? | -15% | 16µM* | -96* | -7
CCOC(=O)c1sc2ccccc2c1OC(=O)c1ccccc1OC | -19% | ? | 5% | 0.58µM* | 0 | -6
Cc1cc(OC(C)C(=O)NC2CCN(Cc3ccccc3)CC2)c2c(C)cc(=O)oc2c1 (configuration not stated) | 0% | 21% | 6% | 2% | 15 | -14
O=C(NC1CC(=O)N(c2ccc(F)cc2)C1)C1CCCC1 (configuration not stated) | 5% | . | -1% | . | . | .
CCOC(=O)c1oc2ccc(S(=O)(=O)n3nc(-c4ccc(Br)cc4)cc3N)cc2c1C | -13% | . | -3% | . | . | .
CN1CCN(CCCNc2nc3ccccc3c3nc(-c4ccccc4)nn23)CC1 | 0% | ? | ? | ? | -7 | -3
CCOC(=O)CSc1nc2ccccc2c(=O)n1CCc1ccc(OC)c(OC)c1 | 1% | . | -4% | . | . | .
Cc1cccc(NC2=C(Cl)C(=O)OC2OC(=O)c2ccco2)c1 (configuration not stated) | ? | ? | 3% | 4.6µM* | -20 | 15
CCOC(=O)N1CCc2c(sc(NC(=O)c3ccc(S(=O)(=O)N4CCCC4)cc3)c2C#N)C1 | 0% | ? | ? | 18% | 11 | 5
CCCCC[C@@H](C)N1C[C@H](COCc2ccccc2)Oc2cc(N3CC[C@H](N(C)C)C3)ccc2S1(=O)=O | . | . | . | . | -82* | .
SMILES | Vif-APOBEC3G blk | MCF10A rereplic | Vif-APOBEC3F blk | SW480 rereplic | IL1B secr inh | Giardia killer
CCCCC(CC)CCC(CC(C)C)OS(=O)(=O)O (configuration not stated) | . | -6% | . | -4% | . | .
CCCCn1nc(NC(=O)c2cccs2)c2cc3cc(OC)ccc3nc21 | -18% | ? | -16% | 12µM* | 4 | 0
COc1cc2nc(C3CCC3)n(NC(=O)c3ccco3)c(=O)c2cc1OC | 0% | ? | -2% | 12% | -57* | 15
CN(C)CCNC(=O)c1csc(Nc2cccc3ccccc23)n1 | -18% | 3% | 14% | ? | -61* | 32
O=C(NC(c1ccccc1)c1cnccn1)C1CCN(CCCOc2ccccc2)CC1 (configuration not stated) | -3% | . | . | . | -10 | .
O=C(NCCOC(=O)c1ccc(Cl)cc1)c1cccnc1 | 0% | 3.7µM* | 1% | 4% | -11 | -10
Cc1cc(NC(=O)/C=C/c2cccc(F)c2)n(-c2nc3ccccc3[nH]2)n1 | -6% | 16µM* | -25% | ? | 0 | -6
CC(=O)NC(Cc1cccc(F)c1)C(=O)NC1CCN(c2ncccc2[N+](=O)[O-])CC1 (configuration not stated) | -4% | 2% | -4% | -9% | 1 | ?
Cc1onc(-c2ccccc2Cl)c1C(=O)N1CCC(Cc2ccccc2)CC1 | 4% | ? | 22% | -13% | -92* | -13
CCN1CCCC1CNCc1ccc(OCc2ccc(Cl)nc2)c(OC)c1 (configuration not stated) | 0% | 5.8µM* | -11% | 23% | 1 | 25
CCOc1cc(/C=N/NC(=O)c2ccc(O)cc2)ccc1Oc1nc(Cl)ncc1F | 0% | 6% | -9% | 3% | 0 | 2
Cc1ccc(NC(=O)c2cc(-c3ccc4c(c3)OCO4)on2)cc1 | 7% | 11% | -2% | -47% | 11 | 13
O=C(Cn1cc2c(n1)CCCC2)Nc1cc(C(F)(F)F)ccc1Cl | 0% | . | -5% | . | . | .
CCOc1ccc2nc(NCCCO)[nH]c2c1 | 1% | 10% | 0% | -1% | -72* | -2
CCCCNC(=O)c1cccc(NC(=O)c2nsc3ccccc23)c1 | -3% | . | -3% | . | . | .
COc1ccc(/C=N/NC(=O)c2cccnc2)cc1CSc1nc2ccccc2s1 | ? | ? | -1% | 21µM* | 7 | -10
CC(=O)Nc1cccc(NC(=O)CSc2nc(C)c(C)c(C)c2C#N)c1 | -4% | 6% | -21% | 24% | 0 | -1
Cc1ccc(C(=O)N2CCCC(c3ccc(Cl)cc3)=N2)cc1 | -4% | 18µM* | 1% | ? | -54* | -13
O=C(COc1ccc(Cl)cc1Br)N1CCN(S(=O)(=O)c2ccccc2)CC1 | -1% | 2% | 11% | -15% | ? | -15
O=C(NC1=C(NC2CCS(=O)(=O)C2)C(=O)c2ccccc2C1=O)c1ccccc1 (configuration not stated) | -10% | ? | 6% | ? | -93* | 8
